From PubChem BioAssay AID1159580 (chemical genetic matrix, 2015)
In all, about 5,500 compounds went through this assay and about 2,000 (36%) were called active. Another 18% or so got no clear call; they are omitted. Cut-off read from the data, not from the text of the source: active = normalized growth mostly below about 0.91 (no sharp cut-off); inconclusive = no clear call, values can overlap the other calls; inactive = mostly above about 0.92. The list shows a part of the results.

Experiment: chemical genetic growth profiling, strain panel (AID 1159580);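 note: tested at 20 µM; growth read once vehicle control cultures reached saturation at 30 °C; 1 = growth at the plate median or of vehicle wells; lower values mean less growth of the strain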
Conditions: growth OD

Measured: normalized growth

NCCC(O)C(=O)NC1CC(N)C(OC2OC(CN)C(O)C(O)C2N)C(OC2OC(CO)C(O)C2O)C1O (stereo unspecified)
inactive: S. cerevisiae deletion strains, locus YAL013W, strain DEP1, stronger effect = lower value 1.04 | S. cerevisiae deletion strains, locus YBR021W, strain FUR4, stronger effect = lower value 0.976 | S. cerevisiae deletion strains, locus YBR229C, strain ROT2, stronger effect = lower value 1 | S. cerevisiae deletion strains, locus YCL029C, strain bik1, stronger effect = lower value 0.994 | S. cerevisiae deletion strains, locus YDL035C, strain GPR1, stronger effect = lower value 0.993 | S. cerevisiae deletion strains, locus YDL074C, strain BRE1, stronger effect = lower value 1.03 | S. cerevisiae deletion strains, locus YDL101C, strain DUN1, stronger effect = lower value 1 | S. cerevisiae deletion strains, locus YDL134C, strain PPH21, stronger effect = lower value 0.999 | S. cerevisiae deletion strains, locus YDL185W, strain tfp1, stronger effect = lower value 0.979 | S. cerevisiae deletion strains, locus YDL192W, strain arf1, stronger effect = lower value 1 | S. cerevisiae deletion strains, locus YDR101C, strain arx1, stronger effect = lower value 1 | S. cerevisiae deletion strains, locus YDR150W, strain NUM1, stronger effect = lower value 0.999 | S. cerevisiae deletion strains, locus YDR162C, strain NBP2, stronger effect = lower value 1.01 | S. cerevisiae deletion strains, locus YDR318W, strain mcm21, stronger effect = lower value 0.992 | S. cerevisiae deletion strains, locus YDR388W, stronger effect = lower value 0.998 | S. cerevisiae deletion strains, locus YDR502C, strain sam2, stronger effect = lower value 1 | S. cerevisiae deletion strains, locus YEL061C, strain CIN8, stronger effect = lower value 1 | S. cerevisiae deletion strains, locus YER110C, stronger effect = lower value 0.988 | S. cerevisiae deletion strains, locus YER155C, strain BEM2, stronger effect = lower value 0.993 | S. cerevisiae deletion strains, locus YER167W, strain BCK2, stronger effect = lower value 0.978 | S. cerevisiae deletion strains, locus YGL078C, strain dbp3, stronger effect = lower value 0.999 | S. cerevisiae deletion strains, locus YGL086W, strain mad1, stronger effect = lower value 0.989 | S. cerevisiae deletion strains, locus YGL248W, strain PDE1, stronger effect = lower value 0.994 | S. cerevisiae deletion strains, locus YGR078C, strain PAC10, stronger effect = lower value 1.01 | S. cerevisiae deletion strains, locus YGR135W, strain pre9, stronger effect = lower value 1.02 | S. cerevisiae deletion strains, locus YGR229C, strain SMI1, stronger effect = lower value 1.02 | S. cerevisiae deletion strains, locus YGR252W, strain gcn5, stronger effect = lower value 0.994 | S. cerevisiae deletion strains, locus YHR030C, strain SLT2, stronger effect = lower value 0.983 | S. cerevisiae deletion strains, locus YHR079C, strain IRE1 (second series), stronger effect = lower value 0.99 | S. cerevisiae deletion strains, locus YHR094C, strain hxt1, stronger effect = lower value 0.989 | S. cerevisiae deletion strains, locus YHR129C, strain ARP1, stronger effect = lower value 0.992 | S. cerevisiae deletion strains, locus YHR200W, strain rpn10, stronger effect = lower value 0.994 | S. cerevisiae deletion strains, locus YIL066C, strain RNR3, stronger effect = lower value 0.999 | S. cerevisiae deletion strains, locus YIL073C, strain SPO22, stronger effect = lower value 0.9 | S. cerevisiae deletion strains, locus YIL125W, strain kgd1, stronger effect = lower value 0.995 | S. cerevisiae deletion strains, locus YIR030C, strain dcg1, stronger effect = lower value 0.993 | S. cerevisiae deletion strains, locus YJL095W, strain BCK1, stronger effect = lower value 1.06 | S. cerevisiae deletion strains, locus YJL134W, strain LCB3, stronger effect = lower value 0.989 | S. cerevisiae deletion strains, locus YJL168C, strain set2, stronger effect = lower value 0.991 | S. cerevisiae deletion strains, locus YJL187C, strain SWE1 (second series), stronger effect = lower value 0.994 | S. cerevisiae deletion strains, locus YJR043C, strain POL32, stronger effect = lower value 1.04 | S. cerevisiae deletion strains, locus YJR075W, strain HOC1, stronger effect = lower value 1.02 | S. cerevisiae deletion strains, locus YKL009W, strain mrt4, stronger effect = lower value 0.978 | S. cerevisiae deletion strains, locus YKL068W, stronger effect = lower value 0.987 | S. cerevisiae deletion strains, locus YKL085W, strain MDH1 (second series), stronger effect = lower value 0.972 | S. cerevisiae deletion strains, locus YKL085W, strain MDH1, stronger effect = lower value 0.972 | S. cerevisiae deletion strains, locus YKL190W, strain CNB1, stronger effect = lower value 0.99 | S. cerevisiae deletion strains, locus YKR001C, strain vps1, stronger effect = lower value 1 | S. cerevisiae deletion strains, locus YLR039C, strain RIC1, stronger effect = lower value 1.02 | S. cerevisiae deletion strains, locus YLR058C, strain SHM2, stronger effect = lower value 0.986 | S. cerevisiae deletion strains, locus YLR102C, strain apc9, stronger effect = lower value 0.989 | S. cerevisiae deletion strains, locus YLR262C, strain YPT6, stronger effect = lower value 0.985 | S. cerevisiae deletion strains, locus YLR268W, strain sec22, stronger effect = lower value 1.02 | S. cerevisiae deletion strains, locus YLR330W, strain CHS5, stronger effect = lower value 0.981 | S. cerevisiae deletion strains, locus YLR342W, strain FKS1 (second series), stronger effect = lower value 0.968 | S. cerevisiae deletion strains, locus YLR371W, strain rom2, stronger effect = lower value 0.978 | S. cerevisiae deletion strains, locus YLR418C, strain cdc73, stronger effect = lower value 1.02 | S. cerevisiae deletion strains, locus YML016C, strain PPZ1, stronger effect = lower value 0.991 | S. cerevisiae deletion strains, locus YML032C, strain rad52, stronger effect = lower value 0.998 | S. cerevisiae deletion strains, locus YML124C, strain tub3, stronger effect = lower value 1 | S. cerevisiae deletion strains, locus YMR078C, strain ctf18, stronger effect = lower value 0.997 | S. cerevisiae deletion strains, locus YMR223W, strain ubp8, stronger effect = lower value 0.995 | S. cerevisiae deletion strains, locus YMR263W, strain SAP30, stronger effect = lower value 1.01 | S. cerevisiae deletion strains, locus YMR307W, strain GAS1, stronger effect = lower value 0.99 | S. cerevisiae deletion strains, locus YNL067W, strain RPL9B, stronger effect = lower value 1.03 | S. cerevisiae deletion strains, locus YNL128W, strain TEP1, stronger effect = lower value 1.02 | S. cerevisiae deletion strains, locus YNL153C, strain GIM3, stronger effect = lower value 1.01 | S. cerevisiae deletion strains, locus YNL233W, strain BNI4, stronger effect = lower value 1 | S. cerevisiae deletion strains, locus YNL250W, strain rad50, stronger effect = lower value 0.991 | S. cerevisiae deletion strains, locus YNL271C, strain bni1, stronger effect = lower value 0.983 | S. cerevisiae deletion strains, locus YNL298W, strain CLA4, stronger effect = lower value 1.01 | S. cerevisiae deletion strains, locus YNL307C, strain MCK1, stronger effect = lower value 0.997 | S. cerevisiae deletion strains, locus YNL322C, strain KRE1, stronger effect = lower value 0.997 | S. cerevisiae deletion strains, locus YNR052C, strain pop2, stronger effect = lower value 0.994 | S. cerevisiae deletion strains, locus YOL006C, strain TOP1, stronger effect = lower value 1.05 | S. cerevisiae deletion strains, locus YOL012C, strain htz1 0.88 | S. cerevisiae deletion strains, locus YOL147C, strain pex11, stronger effect = lower value 0.994 | S. cerevisiae deletion strains, locus YOR061W, strain CKA2, stronger effect = lower value 0.999 | S. cerevisiae deletion strains, locus YOR069W, strain VPS5, stronger effect = lower value 1.01 | S. cerevisiae deletion strains, locus YOR136W, strain idh2, stronger effect = lower value 0.993 | S. cerevisiae deletion strains, locus YOR144C, strain elg1, stronger effect = lower value 0.995 | S. cerevisiae deletion strains, locus YOR184W, strain ser1, stronger effect = lower value 0.982 | S. cerevisiae deletion strains, locus YOR316C, strain cot1, stronger effect = lower value 0.987 | S. cerevisiae deletion strains, locus YPL055C, strain LGE1, stronger effect = lower value 1.04 | S. cerevisiae deletion strains, locus YPL241C, strain CIN2, stronger effect = lower value 1.01 | S. cerevisiae deletion strains, locus YPR119W, strain clb2, stronger effect = lower value 0.993 | S. cerevisiae deletion strains, locus YPR141C, strain kar3, stronger effect = lower value 0.992 | S. cerevisiae deletion strains, locus YPR163C, strain tif3, stronger effect = lower value 1 | S. cerevisiae deletion strains, locus YPR167C, strain met16, stronger effect = lower value 0.994 | S. cerevisiae deletion strains, strain wtn01, stronger effect = lower value 0.993 | S. cerevisiae strains, strain wild type, stronger effect = lower value 0.992
